# Bioassay records from PubChem BioAssay.
# MEKK2 mut-MEK5 = signal of MEK5 binding to mutant human MEKK2 PB1 domain. actives 0.35% (n = 290,000). bead flow cytometry, Alexa488-MEK5 binding to MEKK2 mutant. percent response, % at 10 µM; in the data active = percent response above about 24%, passing the limit was not always enough
# dFosB activator = enhances mouse delta FosB homodimer DNA binding; purified delta FosB, TAMRA-CDK5 oligo fluorescence polarization; percent of positive-control signal above neutral wells; actives 0.99% (n = 340,000); AID 493131; activation, % at 25 µM;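 active = mean activation above about 17%, with every replicate also reaching it, limit read from the data, passing the limit was not always enough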
# MEKK3 PB1 HTS = modulators (inhibitors or enhancers) of MEK5 binding to human MEKK3 PB1 domain. Q99759. bead-based flow cytometry, Alexa488-MEK5 binding to MEKK3; actives lie on both sides; 0 = blocked by unlabeled MEK5, 100 = vehicle. binding response (% of control), % at 10 µM. actives 1.4% (n = 290,000). AID 1529;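 active = binding response more than 3 SD above or below the average of its plate-row segment, actives on both sides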;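 note: Alexa488 bead fluorescence after subtracting the streptavidin-only scavenger bead signal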
# Target sequence (Q99759 whole entry, looked up, the tested form may be a part): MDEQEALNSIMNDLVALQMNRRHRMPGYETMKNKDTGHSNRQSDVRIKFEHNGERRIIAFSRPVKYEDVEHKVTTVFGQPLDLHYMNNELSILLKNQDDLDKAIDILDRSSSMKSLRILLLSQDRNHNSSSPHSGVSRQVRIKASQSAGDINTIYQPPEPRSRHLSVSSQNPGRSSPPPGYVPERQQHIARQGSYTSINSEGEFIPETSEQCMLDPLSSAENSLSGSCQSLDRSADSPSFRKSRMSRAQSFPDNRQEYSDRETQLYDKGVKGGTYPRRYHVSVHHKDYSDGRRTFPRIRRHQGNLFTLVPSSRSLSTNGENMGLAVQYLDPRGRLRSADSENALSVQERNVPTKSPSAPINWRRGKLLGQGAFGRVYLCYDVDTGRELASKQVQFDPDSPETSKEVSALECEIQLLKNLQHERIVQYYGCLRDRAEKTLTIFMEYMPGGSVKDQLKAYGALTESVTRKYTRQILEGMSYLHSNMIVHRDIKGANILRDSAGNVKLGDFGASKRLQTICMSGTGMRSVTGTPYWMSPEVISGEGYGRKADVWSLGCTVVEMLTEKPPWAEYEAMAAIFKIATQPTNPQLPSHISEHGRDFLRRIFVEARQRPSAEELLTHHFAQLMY
# MEKK2 WT-MEK5 = raises or lowers MEK5 binding to wildtype human MEKK2 PB1 domain; bead flow cytometry, Alexa488-MEK5 binding to MEKK2 WT; actives lie on both sides; binding response (% of control), % at 10 µM; actives 1.1% (n = 290,000); in the data active = binding response below about 67% or above about 130%
# FID counter = counter-screen for HCV NS3 helicase inhibitors: DNA intercalator displacement. AID 1845. actives 0.17% (n = 290,000). DNA fluorescent intercalator displacement, fluorescence. inhibition, % at 7.9 µM; in the data active = inhibition above about 37%;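 note: 0% = vehicle and 100% = reference compound; higher means more ethidium bromide displaced from hairpin DNA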
# MEKK2wt confirm = raises or lowers MEK5 binding to wildtype human MEKK2, retest; shares compounds with MEKK3 PB1 HTS; bead flow cytometry, Alexa488-MEK5 binding to MEKK2 WT; actives lie on both sides; binding response (% of control), % at 10 µM; actives 2.4% (n = 5,900); in the data active = binding response below about 16% or above about 210%; inactive = in between
# MEKK2mut-MEK5 = signal of MEK5 binding to mutant human MEKK2, retest; bead flow cytometry, Alexa488-MEK5 binding to MEKK2 mutant; actives 2% (n = 5,900); shares compounds with MEKK3 PB1 HTS; AID 1893; percent response, % at 10 µM; in the data active = percent response mostly above about 71%, no sharp cut-off; inactive = mostly below about 38%;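 note: higher means compound restores mutant binding toward wildtype level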
# MEKK3 confirm = MEKK3-MEK5 PB1 inhibition, single concentration confirmation; shares compounds with MEKK3 PB1 HTS; bead flow cytometry, Alexa488-MEK5 binding to MEKK3; stronger effect = lower value; binding response (% of control), % at 10 µM; actives 1.8% (n = 5,900);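 active = binding response below 72% of control, or above a set upper limit, though filed actives all read lower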;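 note: 100% = DMSO only wells and 0% = binding blocked by excess unlabeled MEK5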
# * marks the source's active call; other numbers are inactive results; . = no result shown; [ ] = another dose, or the depositor's remark. In the library only some 2.9% were active in any assay of this set; here they are far more common.
SMILES,MEKK2 mut-MEK5,dFosB activator,MEKK3 PB1 HTS,MEKK2 WT-MEK5,FID counter,MEKK2wt confirm,MEKK2mut-MEK5,MEKK3 confirm
Cc1cccc(NC(=O)CN2C(=O)N/C(=C\c3ccc(-c4cccc(C(=O)O)c4)o3)C2=O)c1,-31.0,0.4,70.0*[inhibitor],52.0*[inhibitor],-19.4,105.0,8.0,109.0
CN(C)c1ccc(/C=N/NC(=O)c2cc(-c3ccc4c(c3)OCO4)n[nH]2)cc1,-20.0,7.5,87.0,84.0,-4.6,.,.,.
CCN1CCN(c2cc(C)c3cc(NC(=O)c4ccc(C)c(C)c4)ccc3n2)CC1,22.0,-19.3,109.0,160.0*,18.8,153.0,24.0,104.0
Cc1ccc2nc(N(CCCN(C)C)C(=O)c3cc(-c4cccs4)nc4ccccc34)sc2c1,73.0*,-19.4,116.0,228.0*,36.4,205.0,63.0,109.0
Cc1ccccc1OCC(O)CNC1CCC(NCC(O)COc2ccccc2C)CC1 (configuration not stated),76.0*,-0.7,111.0,219.0*,28.8,207.0*,70.0*,111.0
Cc1c(C(=O)OCC(=O)NCc2ccco2)oc2ccccc12,.,-0.3,.,.,.,.,.,.
CCCN(C(=O)COC(=O)CCOc1ccc(C)cc1)c1c(N)n(Cc2ccccc2)c(=O)[nH]c1=O,.,9.2,.,.,.,.,.,.
O=C(Nc1ccccc1)c1cccc(S(=O)(=O)Nc2ccccn2)c1,-1.0,-4.5,75.0*[inhibitor],91.0,-0.2,105.0,1.0,99.0
CC(C)Cn1c(N)c(C(=O)CSc2nc3ncc(Cl)cc3[nH]2)c(=O)n(C)c1=O,.,-10.3,.,.,.,.,.,.
Cc1nnc2ccc(-c3cccc(NC(=O)c4ccco4)c3)nn12,-1.0,-5.4,113.0,110.0,-1.5,.,.,.
O=C(CNC(=O)c1cccs1)N=Nc1c(O)[nH]c2ccc(Br)cc12,4.0,-7.4,101.0,101.0,-3.3,.,.,.
Cc1sc2ncnc(N3CCCC(C)C3)c2c1C (configuration not stated),-3.0,-4.3,101.0,94.0,-2.5,.,.,.
CN1/C(=C\C=C2/C(=O)Oc3ccccc3C2=O)C(C)(C)c2ccccc21,-13.0,.,50.0*[inhibitor],75.0,-25.1,84.0,-30.0,93.0
Cc1cnnn1-c1ccc(C(=O)CCl)cc1,14.0,-2.6,102.0,148.0*,-1.8,152.0,24.0,104.0
COc1ccc(CCNC(=O)CSc2nn(-c3ccccc3)c(=S)s2)cc1OC,0.0,-3.2,148.0*,105.0,-17.5,107.0,-3.0,106.0
CSc1nsc(SC)c1NC(=O)N1CCCCC1,5.0,-6.8,105.0,111.0,-2.8,.,.,.
COc1ccccc1N1CCN(S(=O)(=O)CCNC(=O)c2cccc(F)c2)CC1,.,-8.2,.,.,.,.,.,.
Cc1ccc(S(=O)(=O)NCCOc2cc(C)ccc2C)cc1,6.0,-8.9,104.0,105.0,-32.1,.,.,.
O=C(NC12CC3CC(CC(C3)C1)C2)C1CC(=O)N(c2ccc(Br)cc2)C1 (configuration not stated),9.0,-4.7,104.0,101.0,-2.5,.,.,.
Cc1cc2cc(CN(CCN3CCOCC3)C(=O)Nc3ccccc3F)c(=O)[nH]c2cc1C,10.0,-13.3,107.0,110.0,-5.3,.,.,.
OCCCCNCc1cc(Br)ccc1OCc1ccccc1F,24.0,-7.7,103.0,148.0*,12.6,157.0,32.0,109.0
COc1ccccc1CNC(=O)CCNC(=O)Cn1cnc2ccccc2c1=O,-9.0,2.6,0.0*[inhibitor],-1.0*[inhibitor],-6.7,99.0,-3.0,99.0
Cc1csc2c(N3CCN(C(=O)c4ccc(C(C)(C)C)cc4)CC3)ncnc12,22.0,-15.4,131.0*,124.0,-20.7,109.0,1.0,104.0
Cc1cc(C)cc(C(=O)Oc2cc(C)[nH]c(=O)c2[N+](=O)[O-])c1,8.0,9.0,101.0,102.0,1.2,.,.,.
CC(=O)c1ccc(NC(=O)CSc2ccc(-c3ccc4c(c3)OCO4)nn2)cc1,0.0,-5.7,130.0*,103.0,-2.9,106.0,7.0,107.0
SMILES,MEKK2 mut-MEK5,dFosB activator,MEKK3 PB1 HTS,MEKK2 WT-MEK5,FID counter,MEKK2wt confirm,MEKK2mut-MEK5,MEKK3 confirm
CCOc1ccc(NC(=O)c2ccc(OC)cc2)cc1,6.0,-6.7,126.0*,112.0,-3.7,99.0,-1.0,97.0
CC(=O)NCC(=O)N1CCCC(C(=O)c2ccc(Oc3ccccc3)cc2)C1 (configuration not stated),-5.0,-2.8,100.0,91.0,-27.6,.,.,.
CN(C)c1ccc(/C=N\NC(=O)c2cccc3cc[nH]c23)cc1,19.0,-3.9,116.0,101.0,-11.0,.,.,.
Cc1cc(C)nc(NC(=NCCc2c[nH]c3ccccc23)NC(=O)Nc2ccc(Cl)cc2)n1,1.0,1.8,59.0*[inhibitor],111.0,-8.3,106.0,-2.0,103.0
Cc1ccc(CNC(=O)C(=O)NCC2OCCN2C(=O)c2cccs2)cc1 (configuration not stated),0.0,-0.3,135.0*,103.0,-5.2,104.0,2.0,105.0
C#CCOCCOCCOCCNc1nc(N2CCOCC2)nc(N2CCN(C(=O)[C@H](CCCCN)n3cc(CCCC)nn3)CC2)n1,.,-1.6,.,.,.,.,.,.
O=C(N/N=C/C=C/c1ccc2c(c1)OCO2)c1ccc([N+](=O)[O-])cc1,6.0,0.1,103.0,100.0,-1.2,.,.,.
Cc1nc2ccccc2n1S(=O)(=O)N(C)C,10.0,5.0,141.0*,125.0,3.1,102.0,1.0,101.0
O=C(NC(=S)NCC1CCCO1)c1ccccc1[N+](=O)[O-] (configuration not stated),-9.0,3.2,98.0,85.0,6.6,.,.,.
O=C(NCc1ccccc1)C(=O)NCC1OCCN1C(=O)c1cccs1 (configuration not stated),0.0,0.5,132.0*,103.0,-6.8,99.0,0.0,102.0
Cc1ccc2sc(N(CCCN(C)C)C(=O)c3ccc(S(=O)(=O)N4CCCCCC4)cc3)nc2c1C,.,-19.3,.,.,.,.,.,.
O=C(COC(=O)CN1C(=O)C2CCCCC2C1=O)NNC(=O)c1ccc(Cl)cc1 (configuration not stated),.,-6.8,.,.,.,.,.,.
CC(C)OP(=O)(c1ccc(N(C)C)cc1)C(O)c1ccc(N(C)C)cc1 (configuration not stated),0.0,-2.4,102.0,102.0,-29.5,.,.,.
COC(=O)c1ccc(N2C(=O)Nc3ccccc3N2O)cc1,-31.0,4.2,50.0*[inhibitor],53.0,5.5,99.0,-3.0,103.0
Cc1ccc2sc(N(CCCN(C)C)C(=O)CN3C(=O)c4ccccc4C3=O)nc2c1C,33.0,11.7,106.0,150.0*,28.1,132.0,13.0,101.0
Cc1ccccc1C(=O)c1cccn1CC(=O)NCCN1CCN(c2cccc(C)c2C)CC1,10.0,-0.3,104.0,144.0*,24.3,133.0,25.0,107.0
